Only a selection was taken, and hits are over-represented in it overall.
RE007 growth inh = less growth of the S. pombe RE007 Vpr strain; S. pombe RE007 Vpr strain, BacTiter-Glo ATP luminescence, 24 h; Potency, µM (top dose mostly 92.2 µM), for inactives: at the highest dose activity change, negative = less growth, usual class: inhibitors; 0.21% of 360,000 active; active means well fitted falling curve with a large enough effect; inconclusive means small, poorly fitted or top-dose-only effect; inactive means no such curve, though single readings can be large or run the other way; further: potency means the concentration at half of the fitted maximal effect; on the % scale 0 is the no-effect control and ±100 the full control effect; nearly all actives have a fitted effect of over 50% in size
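Fission yeast RE007 carrying one integrated HIV-1 vpr copy, seeded at OD 0.01 in PMG+AL medium with 23 nL pinned compound. Grown 24 h at 30 degrees; viability read by BacTiter-Glo luminescence after 5 min.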
TbPYK inhibitor = inhibitors of Trypanosoma brucei pyruvate kinase | AID 624173 | Q57TT1 | Potency, µM (doses to about 76.8 µM), inactives show top-dose activity, negative = inhibition, most hits filed as inhibitors | 0.12% of 410,000 active | TbPYK enzyme, Kinase-Glo Plus ATP luminescence, 45 min; further: potency means the concentration at half of the fitted maximal effect; on the % scale 0 is the no-effect control and ±100 the full control effect; nearly all actives have a fitted effect of over 50% in size
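Quantitative HTS: titrated library compounds versus trypanosomal pyruvate kinase in TEA buffer (pH 7.2) containing KCl, MgCl2, BSA and Tween-20. Reactions were initiated with ADP, 130 uM final. Kinase-Glo Plus luminescence was read after 45 min at RT.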
CHX counter = counter-screen for Shiga toxin inhibitors: cycloheximide protein synthesis inhibition. cell reporter, cycloheximide protein synthesis inhibition counterscreen. max response, %. 12% of 300,000 active; in the data active means max response mostly above about 13%, no sharp cut-off; inactive means mostly below about 14%; further: read at 38.3 µM for the half of the compounds with a filed dose; 0% is about no effect
LmPK inhibitor = blocks Leishmania mexicana pyruvate kinase activity | Q27686 | purified LmPK, Kinase-Glo ATP luminescence, 1 h | Potency, µM (top dose mostly 57.5 µM), for inactives: at the highest dose activity change, negative = inhibition, most hits filed as inhibitors | 0.37% of 290,000 active | AID 1721; further: potency means the concentration at half of the fitted maximal effect; on the % scale 0 is the no-effect control and ±100 the full control effect
Target sequence (Q27686 whole entry, looked up): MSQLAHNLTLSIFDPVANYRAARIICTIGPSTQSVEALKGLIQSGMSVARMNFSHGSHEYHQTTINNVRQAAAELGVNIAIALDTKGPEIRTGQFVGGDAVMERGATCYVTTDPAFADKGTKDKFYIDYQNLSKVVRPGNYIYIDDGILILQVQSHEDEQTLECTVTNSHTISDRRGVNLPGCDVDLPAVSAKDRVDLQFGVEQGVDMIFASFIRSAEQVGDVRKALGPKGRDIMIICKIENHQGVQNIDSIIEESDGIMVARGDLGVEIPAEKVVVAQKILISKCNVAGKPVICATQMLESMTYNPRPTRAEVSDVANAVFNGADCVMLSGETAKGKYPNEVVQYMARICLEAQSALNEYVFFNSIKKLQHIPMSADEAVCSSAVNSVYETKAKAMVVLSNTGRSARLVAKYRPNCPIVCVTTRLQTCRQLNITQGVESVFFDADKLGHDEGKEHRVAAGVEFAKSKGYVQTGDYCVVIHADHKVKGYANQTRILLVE
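0.1 nM LmPK, 0.5 mM PEP, 0.1 mM ADP; 50 mM imidazole pH 7.2, 7 mM MgCl2, 50 mM KCl; 1 h RT. Kinase-Glo luminescence readout, normalized to no-enzyme (full inhibition) and uninhibited wells.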
Shiga inhibitor = blocks Shiga toxin action in Vero cells. Vero cells, Shiga toxin protein synthesis inhibition reporter. AID 2315. inhibition, % at 38.7 µM. 9.2% of 290,000 active; in the data active means inhibition mostly above about 28%, no sharp cut-off; inactive means mostly below about 43%; further: 0% is about no effect
FBPA Giardia inh = inhibitors of Giardia lamblia fructose-1,6-bisphosphate aldolase; purified Giardia FBPA; Potency, µM (top dose mostly 59.6 µM), for the others: top-dose activity, negative = inhibition, most hits filed as inhibitors; 0.71% of 290,000 active; AID 2451; further: potency means the concentration at half of the fitted maximal effect; on the % scale 0 is the no-effect control and ±100 the full control effect; nearly all actives have a fitted effect of over 55% in size
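Giardia FBPA (40 nM reagent) was preincubated 10 min at RT with compound (up to 57.5 uM final), then substrate plus GAPDH/TPI/NAD/arsenate coupling system with diaphorase/resazurin was added; resorufin fluorescence (525/598 nm) was read after 20 min.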
* = called active by the depositor; ? = inconclusive; / = no result shown; [ ] = another dose, or the depositor's remark. Unless noted, the call rests on the fitted dose curve; in most records, active means well fitted curve in the direction sought with a large enough effect; inconclusive means small, poorly fitted or top-dose-only effect, or another doubt; inactive means no such curve, though single readings can be large; an effect the other way counts as inactive or inconclusive.

SMILES | RE007 growth inh | TbPYK inhibitor | CHX counter | LmPK inhibitor | Shiga inhibitor | FBPA Giardia inh
COc1cccc(/C=N/Nc2ccnc(=O)[nH]2)c1O | 0% | -12% | 26* | -10% | 56* | -10%
O=C(/C=C/c1cccc([N+](=O)[O-])c1)NCC1CCCO1 (configuration not stated) | 0% | -2% | 6 | 3% | 2 | -4%
O=C(Nc1cc(Cl)ccc1Oc1ccccc1)c1cnccn1 | 2% | 0% | -3 | 0% | -8 | 1%
Oc1ccc2ccccc2c1C=Nc1ccc(N2CCOCC2)cc1 | -22% | -5% | 21 | -6% | -2 | -23%
C=C(C)C(O)/C=C/c1ccccc1OC (configuration not stated) | / | / | / | / | / | 1%[12.9 µM]
CCCCn1c(=N)c(S(=O)(=O)c2ccc(C)cc2)cc2c(=O)n3cc(C)ccc3nc21 | / | -2% | / | / | / | /
N#C/C(=C\c1cc(Br)c(O)c(Br)c1)c1nc2ccccc2c(=O)[nH]1 | / | 21% | / | / | / | /
CCCNC(=O)Nc1nc2ccccc2s1 | -3% | 1% | 51* | -2% | 87* | -3%
CC(C)(C)CC(=O)OCC(=O)[C@@]12OC(C)(C)O[C@@H]1C[C@H]1[C@@H]3CCC4=CC(=O)C=C[C@]4(C)[C@@]3(F)[C@@H](O)C[C@]12C | / | 6% | / | / | / | /
COC(=O)Cc1c(O)ccn(CCc2c[nH]c3ccccc23)c1=O | 3% | -2% | -5 | -1% | -1 | 4%
COc1ccc2ncc(OC(C)=O)cc2c1 | -4% | -6% | 14* | -1% | 23 | -2%
COc1ccc(N=C2SCC(c3ccccc3)=NN2C)cc1 | -1% | -2% | 29* | 1% | 32 | -2%
O=c1cc(N2CCOCC2)cnn1-c1ccccc1 | -7% | -1% | 40* | -6% | 73* | 5%
Cc1cccc(NCCNc2cccc(C)c2)c1 | -18% | 4% | 18* | -5% | 25 | -1%
Cc1ccc(NC(=O)Nc2nnc(N3CCCC3)s2)cc1C | / | 3% | / | / | / | /
O=C(CC1N=C2c3ccccc3N=C(SCc3ccc(Cl)cc3)N2C1=O)NCCc1ccccc1 (configuration not stated) | / | 5% | / | / | / | /
COc1ccc(-c2nn(C)c3sc(C(=O)N4CCN(c5cc(Cl)ccc5C)CC4)cc23)cc1OC | / | -8% | / | / | / | /
O=C(Nc1ccccc1)N1CC[C@@]2(CCCN(C(=O)c3cnccn3)C2)C1 | / | 6% | / | / | / | -6%
O=C(OCC(=O)N1CCCC1)c1cccs1 | 5% | -1% | 42* | -9% | 72* | 2%
O=C(COC(=O)c1cccs1)c1ccc2ccccc2c1 | ? | 3% | 56* | -3% | 98* | -4%
Cn1cc([N+](=O)[O-])c(C(=O)N/N=C\c2c[nH]c3ccccc23)n1 | 9% | 3% | 9 | -1% | -3 | -8%
Cc1c(NC(=O)/C(C#N)=C/c2ccccc2)c(=O)n(-c2ccccc2)n1C | 12% | 1% | 0 | 6% | 9 | 2%
O=C(CCS(=O)(=O)c1ccccc1)Nc1ccc(-c2nc3ccccc3s2)cc1 | -16% | -1% | 33* | -2% | 69 | -1%
O=C(CCc1ccccc1)NC(=S)Nc1ccccc1Br | ? | -2% | 13 | 3% | 52* | -11%
O=C(Cn1c(=O)nc(-c2ccccc2)c2cc(Cl)ccc21)NCCc1ccccc1 | / | 0% | / | / | / | /
SMILES | RE007 growth inh | TbPYK inhibitor | CHX counter | LmPK inhibitor | Shiga inhibitor | FBPA Giardia inh
CC(C)(C)c1ccc(S(=O)(=O)NCc2ccc3c(c2)CCN3C(=O)c2ccccc2)cc1 | / | -3% | / | / | / | /
COc1cc(/C=C2\SC(=S)N(CCC(=O)Nc3ccc(O)cc3)C2=O)cc(OC)c1OC | -10% | -15% | 1 | 0% | -6 | 6%
O=C(c1cc(-c2cccc(Cl)c2)on1)N1CCN(c2ccc(F)cc2)CC1 | -15% | 5% | -3 | -5% | -19 | -2%
CCOC(=O)c1c(C)oc2cc(Cl)c(O)c(CN(C)C)c12 | ? | 8% | 39* | -11% | 69* | -8%
O=C1C(C=Nc2ccc(F)cc2)=C(O)c2ccccc21 | 4% | -10% | 61* | ? | 134* | 0%
Cc1cc(C)c2oc(-c3ccc(C)c(NC(=S)NC(=O)c4cccs4)c3)nc2c1 | -20% | 4% | 17* | 0% | 39* | -7%
CCOC(=O)c1c(C)n(C)c2cc(CN(C)C)c(O)c(S(=O)(=O)c3ccccc3)c12 | 1% | 19% | 23* | 0% | 36 | 1%
CCc1ccc(N2C(=O)CC(N3CCC(C(=O)OC)CC3)C2=O)cc1 (configuration not stated) | 10µM* | 1% | -1 | -4% | -4 | 3%
O=C(Nc1ccc2nc(SCCOc3ccccc3Cl)sc2c1)c1cccs1 | / | -1% | / | / | / | /
COC(=O)C1CCN(C(=O)c2cc3ccccc3oc2=O)CC1 | 2% | -2% | 33* | 1% | 48* | -26%
COc1ccccc1CN1CC2(CCN(C(=O)c3cccc(F)c3)CC2)C1 | / | -5% | / | / | / | -3%
COC(=O)Cn1nnc(-c2cccc(OC)c2)n1 | -10% | 8% | 22* | -12% | 65* | -1%
Cc1cccc(C(=O)N2CCc3cc(CNS(=O)(=O)c4ccc(Cl)s4)ccc32)c1 | / | 5% | / | / | / | /
Fc1ccc(SCCc2ccncc2)cc1 | 2% | 2% | 3 | -5% | -2 | 3%
COc1ccccc1-c1nccc(NCc2cccs2)n1 | / | / | / | / | / | -10%
O=C(Nc1cccc(-c2nc3ccccc3[nH]2)c1)c1ccco1 | 5% | 1% | 17 | -5% | 42* | 9%
Cc1ccccc1CN1CCCN(CC(=O)Nc2c(C)cccc2C)S1(=O)=O | / | 0% | / | / | / | /
COc1ccc(C(=O)Nc2ccnn2C2CCN(C(=O)CCC(F)(F)F)CC2)cc1 | -1% | -8% | 24* | 5% | 42* | -3%
Oc1ccccc1-c1cc(-c2ccc(F)cc2)n[nH]1 | -20% | 3% | 30* | 3% | / | 12%
CN1CCN(Cc2nc(N)nc(Nc3ccc4c(c3)OCCO4)n2)CC1 | -5% | 5% | 30* | 1% | 60* | 14%
O=C(NCC1CCCCC1)c1nnc(C(=O)NCC2CCCCC2)c2c1[nH]c1ccccc12 | / | / | / | / | / | -2%
O=C(NC1=NCCS1)c1sc2cc(Cl)cc(Cl)c2c1Cl | 10% | -2% | -3 | -3% | 9 | -1%
CCSc1ncc(Cl)c(C(=O)N(Cc2ccc(C(C)(C)C)cc2)C2CCS(=O)(=O)C2)n1 (configuration not stated) | / | -9% | / | / | / | /
CCOc1cccc2cc(-c3nnc(NCc4ccco4)s3)c(=O)oc12 | -10% | -3% | 23 | -3% | 40* | 4%
CSc1ccccc1NC(=O)Nc1cccc(Cl)c1Cl | -7% | 5% | 10* | 6% | -6 | 0%
O=C(N/N=C\c1ccccn1)c1cccc(C(=O)N/N=C\c2ccccn2)n1 | -4% | 2% | / | / | / | /
COc1cc2c(cc1NC(=O)C(C)NCc1ccccc1)oc1ccccc12 (configuration not stated) | -26% | 3% | 64* | 7% | 76* | -6%
O=[N+]([O-])c1ccccc1CSc1nnc2ccccn12 | -15% | 4% | 40* | 0% | 53* | 0%
